Shown are actives, neighbours in structure and some others; about 3.1% of the full set was active somewhere.
TWEAK Fn14 block: blocks TWEAK-Fn14 interaction in a reporter cell assay; TWEAK-stimulated Fn14 reporter cells, luciferase luminescence, 8 h; inhibition, % at 10 µM; 360,000 tested, 2% active; AID 1159606; in the data active = inhibition above about 50%
TROY signal inh: TROY signaling inhibition; Q293 LMP1-TROYcd NF-kB luciferase reporter, 4 h; inhibition, % at 10 µM; 360,000 tested, 0.98% active;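 active = compounds whose plate-normalised and pattern-corrected inhibition of the luciferase reporter signal at the single screening dose is 50% or more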
EWS-Fli inh: blocks EWS/Fli oncoprotein-driven transcription | 350,000 tested, 0.67% active | AID 651661 | A673 NR0B1-luciferase reporter, viability-normalised | inhibition, % at 12.6 µM;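 active = mean inhibition of at least 50% after viability correction, with every replicate also passing that limit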;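 note: firefly luciferase signal divided by Alamar Blue viability fluorescence both relative to DMSO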
LGR2 antag: inhibitors of bursicon-induced Drosophila LGR2 receptor cAMP signaling; HEK293 LGR2, CRE-luciferase, bursicon-stimulated, 4 h; inhibition, % at 9.99 µM; 380,000 tested, 0.35% active;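 active = drop in luminescence signal, shown as inhibition above about 50% in the replicate tests, limit read from the data, passing the limit was not always enough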;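 note: agonist challenge used bursicon conditioned medium at about half maximal strength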
PAX8 inh HTS: PAX8 transcriptional activity inhibition | RMG-I TPO-luciferase reporter, SteadyGlo, 24 h | inhibition, % at 12.6 µM | 360,000 tested, 1.2% active | AID 652154;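 active = mean replicate inhibition at least 60% with every replicate also reaching 60%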;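 note: luciferase light reporting Pax8 driven TPO promoter activity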
EBV LMP1 NFkB: inhibitors of Epstein-Barr LMP1-induced NF-kappaB reporter. LMP1-induced NF-kappaB luciferase reporter cells, luminescence. inhibition, % at 12.5 µM. 350,000 tested, 0.69% active; in the data active = inhibition above about 41%
DNA binder FP: small molecule DNA binding by fluorescence polarization; shares compounds with EWS-Fli inh; salmon sperm DNA acridine orange fluorescence polarization; AC35, µM (doses to about 68 µM); 640 tested, 2% active; AID 720586;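 active = fitted curve reaches a 35% signal fall AC35 below twice the sample's top valid tested dose, actives reach about 48 µM in these data; inactive = the rest, including activity in the rising direction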;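 note: lower polarization ratio signals compound binding to DNA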
Numbers stand for hits; – = inactive; · = not tested or not shown.

SMILES	TWEAK Fn14 block	TROY signal inh	EWS-Fli inh	LGR2 antag	PAX8 inh HTS	EBV LMP1 NFkB	DNA binder FP
CC(C)(C)c1ccc(Oc2ccc(NC(=O)C3CC=CCC3C(=O)O)cc2)cc1 (stereo not drawn)	–	76	70	–	–	–	–
O=C([C@@H]1[C@@H](CO)[C@@H]2Cn3c(cccc3=O)[C@H]1N2C(=O)CC1CC1)N1CCc2ccccc2C1	·	·	–	–	·	·	·
C=CCOC(=O)c1sc(NC(=O)c2ccc(OC)cc2)nc1C	–	–	56	–	–	–	–
O=C(/C=C/c1ccc(Cl)cc1Cl)N(Cc1ccc(Cl)cc1)C1CCS(=O)(=O)C1 (stereo not drawn)	–	–	70	–	–	–	–
CCOc1ccc(N=Nc2ccc(O)c3ncccc23)cc1	–	–	58	–	–	–	–
CNc1nc(Cl)nc2ncn(C)c12	–	–	–	–	–	–	·
OCC1OC(n2cnc3c(NCc4ccco4)ncnc32)C(O)C1O (stereo not drawn)	–	–	76	–	104	–	–
Cc1ccc(N=C2N=C(N)c3ccccc32)c(C)c1	–	–	·	·	·	–	·
CC(C)NC(=O)N1CC[C@@H]2[C@H]1c1cc(Br)ccc1N(C)[C@H]2CO	·	·	–	–	–	·	·
CCCn1c(C)cc(C(=O)COC(=O)c2ccc(Cl)c(S(=O)(=O)N3CCCC3)c2)c1C	–	–	·	·	·	–	·
N#CC(=C1C=CC(=NO)C(Cl)=C1)c1ccccc1	–	–	51	–	73	·	–
CN(C)c1ccc(N=Nc2ccc(C(=O)O)cc2)cc1	98	–	65	–	–	–	–
C[C@@H]1CCCCO[C@H](CN(C)Cc2ccc3c(c2)OCO3)[C@@H](C)CN([C@H](C)CO)C(=O)c2cc(NC(=O)Nc3ccccc3)ccc2O1	·	·	–	–	–	·	·
C[C@H](CO)N1C[C@H](C)[C@@H](CN(C)C(=O)Nc2cccc(F)c2)Oc2ncc(C3=CCCC3)cc2C1=O	·	·	–	–	–	·	·
COc1ccc(/C=C2\SC(=S)N(CCCC(=O)Nc3ccc(O)cc3)C2=O)cc1	–	–	61	–	–	–	–
O=C(C[C@@H]1CC[C@@H]2[C@H](COC[C@H](O)CN2Cc2ccc(Oc3ccccc3)cc2)O1)N1CCCCC1	·	·	–	–	–	·	·
O=c1ccc2[n+]([O-])c3ccc(O)cc3oc-2c1	–	–	57	–	81	–	14µM
O=C(C1CCC1)N1CC2(C1)[C@H](c1ccccc1)[C@@H](CO)N2Cc1cccnc1	·	·	–	–	–	·	·
CN1CCN(C(=O)C[C@@H]2CC[C@@H]3[C@H](COc4ccc(NC(=O)C5CCOCC5)cc4C(=O)N3C)O2)CC1	·	·	–	–	–	·	·
OC[C@H]1O[C@@H](n2cnc3c(NCc4ccco4)ncnc32)[C@H](O)[C@@H]1O	–	–	80	–	100	–	–
COc1ccc(/C=C2\Oc3ccccc3C2=O)cc1	65	–	62	56	–	–	–
Nc1ccc(Cn2ccc3c4c(N)nc(N)nc4ccc32)cc1	–	–	70	–	70	–	–
Cc1ccc(N=C2NC(=O)/C(=C\c3cccs3)S2)cc1C	–	–	58	–	–	–	–
O=c1[nH]c(=O)n([C@H]2C[C@H](O)[C@@H](CO)O2)cc1C(F)(F)F	–	–	57	–	–	46	–
Brc1ccc(CSc2nnc(-c3ccco3)o2)cc1	–	–	82	–	–	–	–
SMILES	TWEAK Fn14 block	TROY signal inh	EWS-Fli inh	LGR2 antag	PAX8 inh HTS	EBV LMP1 NFkB	DNA binder FP
O=C(CN1C(=O)CSc2cc(S(=O)(=O)N3CCCCCC3)ccc21)NCCc1ccccc1	–	–	·	–	·	–	·
CCn1cc([N+](=O)[O-])c(C(=O)Nc2ccn(Cc3ccccc3F)n2)n1	–	–	·	–	·	–	·
c1ccc(-c2ccc([C@H]3[C@H]4CNC[C@@H]3N4Cc3cc(-c4ccccc4)on3)cc2)cc1	·	·	58	–	–	·	–
CCN(CC)C(=O)CN1C(=O)C(=O)c2ccccc21	–	–	54	–	–	–	–
CNC[C@H]1Oc2ccc(NC(=O)Cc3ccccc3)cc2C(=O)N([C@H](C)CO)C[C@@H]1C	·	·	–	–	–	·	·
C[C@@H]1CN([C@@H](C)CO)C(=O)Cc2cc(NS(=O)(=O)c3cn(C)cn3)ccc2O[C@H]1CN(C)Cc1ccccc1	·	·	–	–	–	·	·
O=C(CN1C(=O)C(=O)c2ccccc21)c1ccc(Cl)cc1	–	–	60	–	–	–	–
N/C(Cc1nc(-c2ccc(F)cc2)cs1)=N\O	–	–	77	–	–	–	–
Cc1noc(C)c1S(=O)(=O)Nc1ccc2c(c1)C(=O)N([C@H](C)CO)C[C@H](C)[C@H](CN(C)C(=O)Cc1ccccc1)OCCCC[C@H](C)O2	·	·	–	–	–	·	·
CCCCOc1ccc(NC(=O)C(=O)NCCCn2ccnc2)cc1	–	–	78	–	85	–	–
COc1ccc(NC(=O)Nc2ccc3c(c2)C(=O)N([C@@H](C)CO)C[C@H](C)[C@H](CN(C)C(=O)c2ccccc2)OCCCC[C@@H](C)O3)cc1	·	·	–	–	–	·	·
Cc1noc(C)c1NC(=O)N(C)C[C@H]1OCCCC[C@H](C)Oc2ccc(NC(=O)Cc3ccccc3)cc2C(=O)N([C@@H](C)CO)C[C@H]1C	·	·	–	–	·	·	·
C[C@H]1CN([C@@H](C)CO)C(=O)Cc2cc(NC(=O)C3CCCCC3)ccc2O[C@@H]1CN(C)S(=O)(=O)c1ccc(F)cc1	·	·	–	–	–	·	·
N#CC1=C(N)Oc2cc(N)ccc2C1c1cccc(Br)c1 (stereo not drawn)	–	–	62	–	64	–	–
Cc1ccc(-n2ncc3c(N4CCCC(C)C4)ncnc32)c(C)c1 (stereo not drawn)	–	–	–	–	–	–	·
Cc1ccccc1N=CC1=C(O)c2ccccc2C1=O	106	78	77	101	–	–	–
C/C=C/c1cnc2c(c1)C(=O)N([C@@H](C)CO)C[C@H](C)[C@@H](CN(C)S(=O)(=O)c1ccccc1F)O2	·	·	–	–	–	·	·
COc1ccc(C(=O)NCCc2ccc(F)cc2)cc1OC	–	–	–	–	–	–	·
CN1CCN(C(c2ccccn2)c2cc(Cl)c3cccnc3c2O)CC1 (stereo not drawn)	–	–	–	–	–	–	·
C#CCOCCOCCOCCNc1nc(N2CCN(C(=O)CCCCCCCCCCNC(=O)Cn3cc(C[C@@H](C)O)nn3)CC2)nc(N2CCN(C(=O)CCCCCCCCCCNC(=O)[C@H](CO)n3cc(CCCSC)nn3)CC2)n1	–	–	58	–	–	–	–
COC(=O)Cc1ccc(NC(=O)c2ccccc2Cl)cc1	–	–	66	–	–	–	–
Nc1sc(-c2ccccc2)cc1-c1n[nH]c(=S)n1C1CCCCC1	–	–	59	·	–	–	–
O=c1[nH]c(=O)n(C2C[C@H](O)[C@@H](CO)O2)cc1C(F)(F)F (stereo partly drawn)	–	–	62	–	–	–	–
Cc1noc(C)c1NC(=O)Nc1ccc2c(c1)CC(=O)N([C@H](C)CO)C[C@@H](C)[C@H](CN(C)C(=O)NC1CCCCC1)O2	·	·	–	–	–	·	·
O=C1c2ccccc2NC(c2cccc([N+](=O)[O-])c2)N1O (stereo not drawn)	–	–	–	–	–	–	·
CO[C@H]1CN(C)C(=O)c2cc(NC(=O)NC(C)C)ccc2OC[C@@H](C)N(C(=O)CN(C)C)C[C@H]1C	·	·	–	–	–	·	·

High-throughput results as filed in PubChem BioAssay.
